Assay outcomes deposited in PubChem BioAssay by Sanford-Burnham Center for Chemical Genomics.
DUSP3 inh: VHR1 (DUSP3) phosphatase inhibition; P51452; recombinant VHR phosphatase, colorimetric substrate read-out; inhibition, % at 20 µM; 0.7% of 50,000 active; AID 1992; in the data active = inhibition above about 60%
Target sequence (P51452 whole entry, looked up): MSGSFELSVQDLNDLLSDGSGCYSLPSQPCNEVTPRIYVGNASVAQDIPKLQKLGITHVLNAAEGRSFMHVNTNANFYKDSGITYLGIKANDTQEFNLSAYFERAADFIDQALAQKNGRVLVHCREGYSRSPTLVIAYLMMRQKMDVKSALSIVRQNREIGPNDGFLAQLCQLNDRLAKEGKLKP
Numbers stand for hits; - = inactive. The sample as a whole holds a higher share of hits than the screen did.

SMILES	DUSP3 inh
O=C(/C=C/c1ccc([N+](=O)[O-])cc1)Nc1cccc(C(F)(F)F)c1	-
O=C(/C=C/c1ccco1)/C=C/c1ccc(-c2ccc(Cl)c(Cl)c2)o1	89
Cc1ccccc1OCC(=O)Nc1cccc(NC(=O)c2ccccc2Cl)c1	-
CCCC1=NN2C(=N)/C(=C/c3ccccc3C)C(=O)N=C2S1	-
CCOC(=O)c1sc(N/N=C/c2ccccc2O)nc1C	-
COc1ccc(/C=C2\SC(=S)N(CCC(N)=O)C2=O)cc1	-
O=C1NC(=S)N(c2ccccc2F)C(=O)C1=Cc1ccco1	87
CC1(C)C(C(=O)Nc2cccc3ccccc23)C1(C)C	-
O=[N+]([O-])c1ccc(N2CCOCC2)cc1N1CCN(CCO)CC1	-
CCN(CC)c1ccc(/C=C2/C(=O)NC(=O)N(c3ccccc3)C2=O)cc1	-
CC(C)(C)c1cc(N2C(=O)C(=O)/C(=C(/O)c3ccc(Cl)cc3)C2c2cccc(F)c2)no1 (stereo not drawn)	-
COc1ccccc1NC(=O)c1c(N)sc2c1CCC2	-
CCCC12C(=O)C(C)(C(c3ccccc3)=C1c1ccccc1)C1C(=O)N(c3cccc(Cl)c3)C(=O)C12 (stereo not drawn)	-
Cc1ccc(-c2csc(N)c2C(=O)OC(C)C)cc1	-
CS(=O)(=O)N(CC(=O)NCCc1ccccc1)c1cccc(C(F)(F)F)c1	-
CCOc1cccc(=O)c2c(C)[nH]c(C)c12	75
Cc1cccc(NC(=O)CSc2nnc(-c3ccccc3)c(-c3ccccc3)n2)c1	-
O=C(Nc1cccc2ccccc12)C1CC2CCC1C2 (stereo not drawn)	-
Cc1nn(CC(=O)Nc2ccc(Cl)cc2Cl)c(C)c1[N+](=O)[O-]	-
O=C(/C=C/c1ccccc1)Nc1nnc(-c2ccncc2)s1	-
CCc1c(C)sc(NC(=O)C2C3CCC(C3)C2C(=O)O)c1C(=O)OC(C)C (stereo not drawn)	-
COc1nsnc1NS(=O)(=O)c1ccc(NC(=S)NC(=O)c2sc3cc(F)ccc3c2Cl)cc1	-
O=C1NC(=O)C(=Cc2ccc(-c3cccc(Br)c3)o2)C(=O)N1	-
CCOC(=O)C1=NNC(C(=O)c2ccccc2)C1c1ccc(OC)cc1 (stereo not drawn)	-
NC(=O)c1c(NC(=O)c2cccc(Oc3ccccc3)c2)sc2c1CCCC2	-
SMILES	DUSP3 inh
Cc1ccc(OCC(=O)Nc2sc3c(c2C(N)=O)CCC3)c(C)c1	-
Cc1ccc(OCC(=O)NNC(=O)CC#N)c(C)c1	-
O=C(Nc1ccccc1)C1C2/C=C\CCCCC21 (stereo not drawn)	100
O=C1C=CC(=O)N1c1ccccc1N1C(=O)C=CC1=O	84.1
Cc1cccc(COc2ccc3c(c2)oc(=O)c2ccccc23)c1	96.0
Cc1cc(/C=N/Nc2ccc([N+](=O)[O-])cn2)c(C)n1-c1ccc(F)cc1	87.4
O=C(COc1ccc2ccccc2c1)Nn1cnnc1	-
O=C(CN(c1ccc(F)cc1)S(=O)(=O)c1ccccc1)NCCSc1ccccc1	-
COC(=O)c1ccc(-n2c(C)cc(/C=C3\NC(=S)NC3=O)c2C)cc1	111
CC(C)(C)c1cc(CCC(=O)NNC(=O)c2ccccc2)cc(C(C)(C)C)c1O	-
Cc1[nH]c2ccccc2c1/C=C/c1nc2ccccc2c(=O)n1-c1cccc([N+](=O)[O-])c1	78
O=C(Nc1ccccc1)c1ccc(-n2cnnn2)cc1	-
O=[N+]([O-])c1ccc(-c2ccc(C(=S)N3CCCCC3)o2)cc1	-
COc1ccc(-c2n[nH]c(=S)n2-c2ccccc2)cc1	-
CCOc1ccc(-c2nn(-c3ccccc3)cc2C2C(C(=O)OC)=C(C)NC(C)=C2C(=O)OC)cc1[N+](=O)[O-]	-
CCOc1ccc(-c2nc3sc4c(c3c(=O)[nH]2)CCCC4)cc1OCC	-
CC(C)c1ccc(N2C(=O)CC(=O)NC2=S)cc1	-
S=C(NCC12CCC3CC(CC(C3)C1)C2)Nc1ccccc1	-
COc1ccc(NC(=O)C2C3CCC4C(CCC32)C4(Cl)Cl)cc1 (stereo not drawn)	-
COc1cccc(NC(=O)c2ccc3ccccc3c2)c1	-
O=c1oc2cc(O)ccc2cc1-c1csc(-c2ccc(-c3ccccc3)cc2)n1	-
CCc1ccccc1NC(=O)COc1ccc(Br)cc1C(C)(C)C	-
NC(=O)CN(Cc1ccccc1)S(=O)(=O)c1ccccc1	-
Cc1c(NC(=O)c2ccc(OCC(C)C)cc2)cccc1-c1nc2ncccc2o1	-
O=C1NC(=S)N/C1=C\c1ccc(-c2cc([N+](=O)[O-])ccc2Br)o1	-
SMILES	DUSP3 inh
O=C(/C=C/c1ccc(-c2ccccc2[N+](=O)[O-])o1)NCc1ccccc1	-
O=C(COc1ccc2ccccc2c1)N1CCN(Cc2ccc3c(c2)OCO3)CC1	-
C=CCN1C(=O)/C(=C\C=C\c2ccco2)C(=O)NC1=S	88
CCOc1cc(/C=N/n2cnnc2)ccc1OCCOc1ccc(C)cc1	-
Cc1cc([N+](=O)[O-])ccc1N/C=C/C(=O)c1ccc(Br)cc1	-
CC1=C(C(=O)Nc2ccc(C)cc2)C(c2ccc(F)cc2)NC(=S)N1 (stereo not drawn)	-
Cc1cc(NS(=O)(=O)c2ccc(Nc3nc(-c4ccccn4)cs3)cc2)no1	-
O=C(/C=C/c1ccco1)Nc1ccc(Cl)c(Cl)c1	-
CCC(=O)N1c2ccccc2NC2=C(C(=O)CC(c3ccc(OC)cc3)C2)C1c1ccccc1 (stereo not drawn)	-
COc1ccc(-c2c(C#N)c(N)n3c(nc4ccccc43)c2C#N)cc1OC	69
COc1cc2c(c(OC)c1OC)c(=O)oc1cc(O)ccc12	-
COc1cccc(C(=O)NC(NC(=S)Nc2ccc(C)cc2)C(Cl)(Cl)Cl)c1 (stereo not drawn)	-
Cc1cc(/C=C2/NC(=S)NC2=O)c(C)n1-c1ccc(Br)cc1	-
O=C1CSC(c2cn(-c3ccccc3)nc2-c2ccc(Cl)cc2)N1Cc1ccco1 (stereo not drawn)	-
COc1ccc(-c2ccc(-c3nc(-c4ccccc4Cl)no3)cc2)cc1	-
O=C(CCCN1C(=O)/C(=C\c2cccs2)SC1=S)Nc1nc2ccccc2s1	-
CCOc1cc(N2CCOCC2)c(OCC)cc1N	88
CN1C(=O)/C(=C\c2ccc(Sc3ccc(Cl)cc3)o2)SC1=S	62
Cc1ccccc1NC(=O)CSc1nc(O)c(Cc2ccccc2)c(=O)n1-c1ccccc1	-
COc1ccc(C2CC(=O)C3=C(C2)Nc2ccccc2NC3c2ccccc2Cl)cc1 (stereo not drawn)	-
Cc1ccc(N2C(=O)NC(=O)/C(=C\c3ccc4c(c3)OCO4)C2=O)cc1C	-
CCN1C(=O)/C(=C/c2cccn2C)C(=O)NC1=S	66
O=C(/C=C/c1ccc(-c2ccccc2[N+](=O)[O-])o1)Nc1ccc(-c2nc3ccccc3o2)cc1	106
O=C(Nc1cc(C(F)(F)F)ccc1Cl)c1ccc(Cl)cc1Cl	-
N#C/C(=C\c1ccc(-c2ccc(Cl)c(Cl)c2)o1)C(N)=O	70
SMILES	DUSP3 inh
Clc1cc2c(cc1CSc1nnnn1-c1ccccc1)OCO2	112
O=C(Oc1ccc(/C=N/O)cc1)c1ccc(Br)cc1	104
CCc1c(C)sc(NC(=O)CCc2ccc(OC)cc2)c1C(=O)OC	-
N#C/C(=C\Nc1ccc(Cl)cc1)C(N)=O	-
O=C(N1CCCCC1)C12CC3CCC(CC(C3)C1)C2	-
CN1CCC(=NNC(=O)c2cc3ccccc3cc2O)CC1	94
CCc1cc(=O)oc2cc(OCc3cccc(C)c3)ccc12	-
Cc1cc(/C=N/n2cnnc2)c(C)n1-c1ccc(F)cc1	-
CCOC(=O)c1c(-c2ccccc2)oc2ccc(OC(C)C(=O)OCC)cc12 (stereo not drawn)	-
Cc1cc(=O)[nH]c(SCc2ccc([N+](=O)[O-])cc2)n1	-
O=C(CSc1nnnn1-c1ccccc1)Nc1ccccc1Br	-
O=C1NC(=S)N(c2ccc(Br)cc2)C(=O)/C1=C/C=C/c1ccccc1	-
Cc1cc2nc(-c3ccc(NC(=O)c4ccco4)cc3O)oc2cc1C	-
